The source of these data is PubChem BioAssay (NCATS).

Values joined by “and” are separate entries in the source; they are usually repeats but may differ in a detail not shown here. Equal entries are not always repeated. Results filed as inconclusive are left out. A call without a number means that no potency is given here. Active and inactive are the calls of the source. The call rests on the fitted dose curve.
Potency means the concentration at half of the fitted maximal effect.

The first assay can be described thus: Cytotoxicity counterscreen for inhibitors of SARS-CoV-2 cell entry (AID 1645845). Further: nearly all actives have a fitted effect of over 50% in size. The following applies: cell viability (SARS-CoV-2 entry assay cells); series mostly up to 57.1 µM. In a few lines:
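48 h compound treatment (after 1 h preincubation), HEK293-ACE2 cells, 37 C/5% CO2; ATP luminescence endpoint; normalized to cell wells and media blanks.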
Take `Cc1cc2c(cc1C1(c3ccc(C(=O)O)cn3)CC1)C(C)(C)CCC2(C)C`: the Potency result was “inactive”.
Same read-out and setting: the value for `NC(=O)C1CCCc2c1[nH]c1ccc(Cl)cc21` (stereo unspecified) was “inactive”; that for `COc1ccc2cc(CCC(C)=O)ccc2c1` was “inactive”; that for `COc1cc2ncnc(-n3nc(-c4ccccn4)nc3N)c2cc1OC` was “inactive”.
On the same count and under the same terms, the value for `O=C(Nc1ccccc1-c1cn2c(CN3CCNCC3)csc2n1)c1cnc2ccccc2n1` was 7.08 µM (active); that for `COc1cccc(OC)c1-c1cc(C(=O)NC2(C(=O)O)C3CC4CC(C3)CC2C4)nn1-c1ccnc2cc(Cl)ccc12` (stereo unspecified) was “inactive”; that for `Clc1ccc2ncc(-c3cccc(NC4CNC4)n3)n2c1` was “inactive”.
On the same count and under the same terms, in the case of `CC(C)(Sc1ccc(CCN(CCCCC2CCCCC2)C(=O)NC2CCCCC2)cc1)C(=O)O` it was “inactive”; in that of `CCC(C)(Oc1ccc(C2(c3ccc(OC(C)(CC)C(=O)O)cc3)CCCCC2)cc1)C(=O)O` (stereo unspecified), “inactive”; in that of `CC1=NN(c2ccccc2)C(=O)C1`, “inactive”.
Regarding `COc1cc2c(cc1OC)CC(=O)N(CCCN(C)C[C@H]1Cc3cc(OC)c(OC)cc31)CC2`, the Potency entry was “inactive”.
Same read-out and setting: the value for `C#Cc1cccc(Nc2ncnc3cc(OC)c(OCCCCCCC(=O)NO)cc23)c1` was 10 µM (active); that for `Cc1nc(N)sc1-c1ccnc(Nc2ccc(N3CCOCC3)cc2)n1` was 3.16 µM (active); that for `CC1(C)CCC(c2ccc(Cl)cc2)=C(CN2CCN(c3ccc(C(=O)NS(=O)(=O)c4ccc(N[C@H](CCN5CCOCC5)CSc5ccccc5)c(S(=O)(=O)C(F)(F)F)c4)cc3)CC2)C1` was “inactive”.
The same measure, in the same setting: in the case of `CCNC(=O)c1noc(-c2cc(C(C)C)c(O)cc2O)c1-c1ccc(CN2CCOCC2)cc1` it was “inactive”; in that of `COCCNCCCn1c(C(=O)CF)c(-c2ccc(C)cc2)c2c(N)ncnc21`, “inactive”.
Same read-out and setting: the value for `Cn1cncc1[C@@](N)(c1ccc(Cl)cc1)c1ccc2c(c1)c(-c1cccc(Cl)c1)cc(=O)n2C` was “inactive”; that for `CN1CCN(c2c(F)cc3c(=O)c(C(=O)O)cn4c3c2OCN4C)CC1` was “inactive”; that for `O=C(Nc1cc(Cl)cc2c1[nH]c1cnccc12)c1cccnc1` was “inactive”.
In the case of `Nc1nc(-c2nn(Cc3ccccc3F)c3ncccc23)nc(N)c1N1CCOCC1`, the Potency result is “inactive”.
Same read-out and setting: the value for `C[C@H](CN1CCCC1)C(=O)c1ccc(C(F)(F)F)cc1` was “inactive”.
Same read-out and setting: the value for `N#Cc1c(O)c2c(-c3ccc(-c4ccccc4O)cc3)csc2[nH]c1=O` was “inactive”; that for `O=C(O)CNC(=O)CNC(=O)CNC(=O)CSC(=O)c1ccccc1` was “inactive”; that for `c1ccc(-c2nn3c(c2-c2ccnc4cc(OCCN5CCOCC5)ccc24)CCC3)nc1` was “inactive”.
Same read-out and setting: the value for `O=C(NCCCNc1nc(Nc2cccc(NC(=O)N3CCCC3)c2)ncc1I)c1cccs1` was “inactive”; that for `C#CC(C)(CC)OC(=O)c1ccccc1C(=O)O` (stereo unspecified) was “inactive”.
Consider `CCCCn1c(=O)n(Cc2ccccc2F)c(=O)c2[nH]c(Cc3ccc(NC(C)=O)cc3)nc21`, for which the Potency result is “inactive”.
Still for that read-out and setting: in the case of `O=C(O)CC(O)C(=O)O` (stereo unspecified) it was “inactive”; in that of `CCCCCCCCCCCCCC(=O)N[C@H](CO)[C@H](O)c1ccc([N+](=O)[O-])cc1`, “inactive”.
As for `COC1=C[C@@H]2[C@@H]3Cc4ccc(OC)c(O)c4[C@]2(CCN3C)CC1=O`, the Potency entry was “inactive”.
Consider `CCCCC(CC)COC(=O)c1ccc(N(C)C)cc1` (stereo unspecified), for which the Potency result was “inactive”.
Same read-out and setting: the value for `CC1=C(/C=C/C(C)=C/C=C/C(C)=C/C(=O)O)C(C)(C)CCC1` was “inactive”; that for `O=C(Nc1cccc(C2=NCCN2)c1)Nc1cccc(C2=NCCN2)c1` was “inactive”.
Same read-out and setting: in the case of `CCOC(=O)c1c(C)n(C)c2ccc(O)cc12` it was “inactive”.
Turning to `CC(C)c1onc(-c2c(Cl)cccc2Cl)c1COc1ccc(/C=C/c2cccc(C(=O)O)c2)c(Cl)c1`, the Potency result was “inactive”.
On the same count and under the same terms, the value for `N[C@H]1C(O)O[C@H](CO)[C@@H](O)[C@@H]1O` (stereo partly specified) was “inactive”; that for `Cc1cccc(-c2[nH]ncc2-c2ccc3ncccc3n2)n1` was “inactive”; that for `CCCCC(CC)COC(=O)/C=C/c1ccc(OC)cc1` (stereo unspecified) was “inactive”.

A short description of a further assay: Primary qHTS to identify inhibitors of SARS-CoV-2 cell entry (AID 1645846). Further: nearly all actives have a fitted effect of over 45% in size. The conditions noted are these: SARS-CoV-2 pseudovirus cell entry assay, luminescence; activity change, negative = inhibition: at 57.1 µM (top of the series) unless noted; series mostly up to 57.1 µM. The essentials:
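Entry measured by luciferase signal 48 h after adding SARS-CoV-2-S pseudotyped MLV particles to HEK293-ACE2 cells preincubated 1 h with compounds. Normalisation: bald particles and spike particles.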
As to `Cc1cc2c(cc1C1(c3ccc(C(=O)O)cn3)CC1)C(C)(C)CCC2(C)C`, the Potency result was “inactive”.
As for `NC(=O)C1CCCc2c1[nH]c1ccc(Cl)cc21` (stereo unspecified), the Potency result is “inactive”.
On the same count and under the same terms, in the case of `COc1ccc2cc(CCC(C)=O)ccc2c1` it was “inactive”.
For the compound `COc1cc2ncnc(-n3nc(-c4ccccn4)nc3N)c2cc1OC`, the activity change, negative = inhibition is -6.12%.
Turning to `O=C(Nc1ccccc1-c1cn2c(CN3CCNCC3)csc2n1)c1cnc2ccccc2n1`, the Potency is 7.94 µM (active).
Regarding `COc1cccc(OC)c1-c1cc(C(=O)NC2(C(=O)O)C3CC4CC(C3)CC2C4)nn1-c1ccnc2cc(Cl)ccc12` (stereo unspecified), the Potency result was “inactive”.
Take `Clc1ccc2ncc(-c3cccc(NC4CNC4)n3)n2c1`: the activity change, negative = inhibition is -15.1%.
Still for that read-out and setting: in the case of `CC(C)(Sc1ccc(CCN(CCCCC2CCCCC2)C(=O)NC2CCCCC2)cc1)C(=O)O` it was 4.91%.
As to `CCC(C)(Oc1ccc(C2(c3ccc(OC(C)(CC)C(=O)O)cc3)CCCCC2)cc1)C(=O)O` (stereo unspecified), the Potency entry was “inactive”.
`CC1=NN(c2ccccc2)C(=O)C1`: the activity change, negative = inhibition is 0.769% and -7.18%.
With `COc1cc2c(cc1OC)CC(=O)N(CCCN(C)C[C@H]1Cc3cc(OC)c(OC)cc31)CC2`, the activity change, negative = inhibition is -5.42% and -13.8%.
As for `C#Cc1cccc(Nc2ncnc3cc(OC)c(OCCCCCCC(=O)NO)cc23)c1`, the Potency result is “inactive”.
Same read-out and setting: the value for `Cc1nc(N)sc1-c1ccnc(Nc2ccc(N3CCOCC3)cc2)n1` was 3.16 µM (active).
On the same count and under the same terms, the value for `CC1(C)CCC(c2ccc(Cl)cc2)=C(CN2CCN(c3ccc(C(=O)NS(=O)(=O)c4ccc(N[C@H](CCN5CCOCC5)CSc5ccccc5)c(S(=O)(=O)C(F)(F)F)c4)cc3)CC2)C1` was “inactive”.
As to `CCNC(=O)c1noc(-c2cc(C(C)C)c(O)cc2O)c1-c1ccc(CN2CCOCC2)cc1`, the activity change, negative = inhibition is -24.6%.
`COCCNCCCn1c(C(=O)CF)c(-c2ccc(C)cc2)c2c(N)ncnc21`: the Potency result was “inactive”.
With `Cn1cncc1[C@@](N)(c1ccc(Cl)cc1)c1ccc2c(c1)c(-c1cccc(Cl)c1)cc(=O)n2C`, the activity change, negative = inhibition was -13%.
In the case of `CN1CCN(c2c(F)cc3c(=O)c(C(=O)O)cn4c3c2OCN4C)CC1`, the Potency entry was “inactive”.
Regarding `O=C(Nc1cc(Cl)cc2c1[nH]c1cnccc12)c1cccnc1`, the activity change, negative = inhibition is -24.6% [at 27.1 µM].
Consider `Nc1nc(-c2nn(Cc3ccccc3F)c3ncccc23)nc(N)c1N1CCOCC1`, for which the Potency entry was “inactive”.
As for `C[C@H](CN1CCCC1)C(=O)c1ccc(C(F)(F)F)cc1`, the activity change, negative = inhibition was -4.68%.
On the same count and under the same terms, in the case of `N#Cc1c(O)c2c(-c3ccc(-c4ccccc4O)cc3)csc2[nH]c1=O` it was 3.57%; in that of `O=C(O)CNC(=O)CNC(=O)CNC(=O)CSC(=O)c1ccccc1`, 1.66%; in that of `c1ccc(-c2nn3c(c2-c2ccnc4cc(OCCN5CCOCC5)ccc24)CCC3)nc1`, 3.16%.
For the compound `O=C(NCCCNc1nc(Nc2cccc(NC(=O)N3CCCC3)c2)ncc1I)c1cccs1`, the Potency entry is “inactive”.
As to `C#CC(C)(CC)OC(=O)c1ccccc1C(=O)O` (stereo unspecified), the activity change, negative = inhibition was 3.66%.
Turning to `CCCCn1c(=O)n(Cc2ccccc2F)c(=O)c2[nH]c(Cc3ccc(NC(C)=O)cc3)nc21`, the Potency entry was “inactive”.
On the same count and under the same terms, in the case of `O=C(O)CC(O)C(=O)O` (stereo unspecified) it was “inactive”.
The same measure, in the same setting: the value for `CCCCCCCCCCCCCC(=O)N[C@H](CO)[C@H](O)c1ccc([N+](=O)[O-])cc1` was “inactive”.
Take `COC1=C[C@@H]2[C@@H]3Cc4ccc(OC)c(O)c4[C@]2(CCN3C)CC1=O`: the activity change, negative = inhibition is -15.7%.
Still for that read-out and setting: in the case of `CCCCC(CC)COC(=O)c1ccc(N(C)C)cc1` (stereo unspecified) it was 4.94%.
For `CC1=C(/C=C/C(C)=C/C=C/C(C)=C/C(=O)O)C(C)(C)CCC1`, the Potency result is “inactive”.
Same read-out and setting: the value for `O=C(Nc1cccc(C2=NCCN2)c1)Nc1cccc(C2=NCCN2)c1` was “inactive”.
For `CCOC(=O)c1c(C)n(C)c2ccc(O)cc12`, the activity change, negative = inhibition was -9.91%.
`CC(C)c1onc(-c2c(Cl)cccc2Cl)c1COc1ccc(/C=C/c2cccc(C(=O)O)c2)c(Cl)c1`: the Potency result was “inactive”.
Turning to `N[C@H]1C(O)O[C@H](CO)[C@@H](O)[C@@H]1O` (stereo partly specified), the activity change, negative = inhibition was -23.2%.
Turning to `Cc1cccc(-c2[nH]ncc2-c2ccc3ncccc3n2)n1`, the activity change, negative = inhibition was -1.7%.
Same read-out and setting: in the case of `CCCCC(CC)COC(=O)/C=C/c1ccc(OC)cc1` (stereo unspecified) it was -3.29%.
